Measurements: a collection of fitness landscapes (doi:10.1016/j.celrep.2020.107928)
Whole data set: some 81,000 sequences, median “one-hybrid fitness for binding NBS DNA” near -0.1, cut for the highest 2% near 0.36. The sample holds the highest values, similar sequences and a random draw of the others, so the mix is not that of the screen.

B1: Caulobacter ParB omega fusion; a variant is named by its letters at X, in order, B8GW30 (parent)
chain: MESVVVGEPGMSEGRRGLGRGLSALLGEVDAAPAQAPGEQLGGSREAPIEILQRNPDQPRRTFREEDLEDLSNSIREKGVLQPILVRPSPDTAGEYQIVAGERAWRAAQRAGLKTVPIMVRELDDLAVLEIGIIENVQRADLNVLEEALSYKVLMEKFERTQENIAQTIGKSXSHVANXMRLLXLPDEVQSYLVSGELTAXHARAIAAAADPVALAKQIIEGGLSVRETEALARKAPNLSAGKSKGGRPPRVKDTDTQALESDLSSVLGLDVSIDHRGSTGTLTITYATLEQLDDLCNRLTRGI

Variants of: B1
Test: one-hybrid fitness for binding NBS DNA (the Noc-binding site; scaled: cognate 1, non-cognate 0); higher = stronger binding
Conditions: with NBS DNA site
Method in brief: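 Pre- and post-selection plasmids were Illumina-sequenced, three replicate libraries were pooled, and any variant with under 10 reads was removed. The libraries were Caulobacter ParB with four specificity codons randomised, selected in E. coli USO through a HIS3 reporter whose site is 19 bp from the promoter. Cells grew 48 hours at 37°C on M9 without histidine, with 0.1 mM IPTG and 5 mM 3-AT. Fitness is the log change in variant-to-wild-type read ratio, rescaled against cognate and non-cognate.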

Row | Variant | one-hybrid fitness for binding NBS DNA
1 | NYIC | ≤ 0.2
2 | TPDF | ≤ 0.2
3 | QTTC | 0.223
4 | QTTD | ≤ 0.2
5 | QTTS | 0.528
6 | QTTN | 0.236
7 | QTTP | ≤ 0.2
8 | QTTH | 0.385
9 | DYIR | ≤ 0.2
10 | VVWY | ≤ 0.2
11 | HIDC | ≤ 0.2
12 | RKWN | ≤ 0.2
13 | RKWS | 0.467
14 | RKYS | 0.562
15 | RSWS | 0.238
16 | RKRP | ≤ 0.2
17 | RKRN | 0.258
18 | RKRS | 0.666
19 | RKWD | ≤ 0.2
20 | RKYD | ≤ 0.2
21 | RKYP | ≤ 0.2
22 | RPWS | ≤ 0.2
23 | RCWS | 0.388

Row | Variant | one-hybrid fitness for binding NBS DNA
24 | VTLY | ≤ 0.2
25 | TYNS | ≤ 0.2
26 | QTTI | ≤ 0.2
27 | HNLL | ≤ 0.2
28 | CGRS | ≤ 0.2
29 | WGSW | ≤ 0.2
30 | SGTG | ≤ 0.2
31 | DHMC | ≤ 0.2
32 | QRPE | ≤ 0.2
33 | EVQC | ≤ 0.2
34 | LFWV | ≤ 0.2
35 | RKNH | 0.335
36 | RKPS | ≤ 0.2
37 | RKIS | 0.403
38 | RPIR | ≤ 0.2
39 | RKDN | ≤ 0.2
40 | RKIP | ≤ 0.2
41 | RKRH | 0.429
42 | RKIR | 0.384
43 | RKDH | 0.401
44 | RKYH | 0.228
45 | RKPR | ≤ 0.2
46 | RKRD | ≤ 0.2

Row | Variant | one-hybrid fitness for binding NBS DNA
47 | SRFC | ≤ 0.2
48 | FDKC | ≤ 0.2
49 | SRTT | ≤ 0.2
50 | PLES | ≤ 0.2
51 | WGAE | ≤ 0.2
52 | WTLY | ≤ 0.2
53 | RKLS | 0.496
54 | RKLD | ≤ 0.2
55 | RKLP | ≤ 0.2
56 | ISNA | ≤ 0.2
57 | YLVK | ≤ 0.2
58 | QWGI | ≤ 0.2
59 | QRNA | 0.632
60 | QHNA | 0.294
61 | QRDA | 0.394
62 | QANA | 0.257
63 | QPDA | ≤ 0.2
64 | TKKF | ≤ 0.2
65 | TGPI | ≤ 0.2
66 | SSSR | ≤ 0.2
67 | GRQQ | ≤ 0.2
68 | PLWH | ≤ 0.2
69 | KPII | ≤ 0.2

Row | Variant | one-hybrid fitness for binding NBS DNA
70 | RDGI | ≤ 0.2
71 | NLSK | ≤ 0.2
72 | QAKH | 0.541
73 | QAVS | 0.226
74 | QAKS | 0.618
75 | QAKN | 0.356
76 | QAKP | ≤ 0.2
77 | QARQ | 0.332
78 | QAVQ | 0.32
79 | QAKD | ≤ 0.2
80 | QAKQ | 0.408
81 | CHHT | ≤ 0.2
82 | ELRT | ≤ 0.2
83 | KKYT | 0.249
84 | KKRT | 0.381
85 | KKDT | ≤ 0.2
86 | KKNT | 0.425
87 | KKAT | 0.309
88 | KKQT | 0.393
89 | KKQP | ≤ 0.2
90 | KKNN | ≤ 0.2
91 | KHQT | ≤ 0.2
92 | YQVF | ≤ 0.2

Row | Variant | one-hybrid fitness for binding NBS DNA
93 | LPAV | ≤ 0.2
94 | QGMS | ≤ 0.2
95 | PQVE | ≤ 0.2
96 | PMPS | ≤ 0.2
97 | FPGC | ≤ 0.2
98 | QLDT | 0.249
99 | QINH | ≤ 0.2
100 | QCNT | 0.569
101 | QSDT | 0.32
102 | QPNT | ≤ 0.2
103 | QFNT | ≤ 0.2
104 | QLNT | 0.45
105 | QSND | ≤ 0.2
106 | QIDT | ≤ 0.2
107 | QINT | 0.462
108 | QLNN | ≤ 0.2
109 | QSNT | 0.476
110 | MQSN | ≤ 0.2
111 | EVQG | ≤ 0.2
112 | AVQR | ≤ 0.2
113 | DELG | ≤ 0.2
114 | YHGF | ≤ 0.2
115 | ENKN | ≤ 0.2

Row | Variant | one-hybrid fitness for binding NBS DNA
116 | PKSC | ≤ 0.2
117 | EETG | ≤ 0.2
118 | PKIC | ≤ 0.2
119 | QHNH | 0.297
120 | QADT | 0.287
121 | QCDT | 0.369
122 | QPDT | ≤ 0.2
123 | QANT | 0.462
124 | QHDT | 0.344
125 | QAND | ≤ 0.2
126 | QHNT | 0.49
127 | QFDT | ≤ 0.2
128 | SMIR | ≤ 0.2
129 | HYMR | ≤ 0.2
130 | SMAM | ≤ 0.2
131 | VWNK | ≤ 0.2
132 | TTMW | ≤ 0.2
133 | QTYP | ≤ 0.2
134 | QTRP | 0.401
135 | QTDD | ≤ 0.2
136 | QCRD | 0.384
137 | QSRD | 0.219
138 | QTRD | 0.379

Row | Variant | one-hybrid fitness for binding NBS DNA
139 | QPRD | ≤ 0.2
140 | QTYN | ≤ 0.2
141 | QTYD | ≤ 0.2
142 | QTDN | ≤ 0.2
143 | QTRN | 0.543
144 | AYPY | ≤ 0.2
145 | GIDC | ≤ 0.2
146 | TRKM | 0.216
147 | LSKY | ≤ 0.2
148 | CYIS | ≤ 0.2
149 | NMYI | ≤ 0.2
150 | PGKG | ≤ 0.2
151 | REGE | ≤ 0.2
152 | SGQC | ≤ 0.2
153 | TFKE | ≤ 0.2
154 | GTES | ≤ 0.2
155 | WLDV | ≤ 0.2
156 | QYEV | ≤ 0.2
